Source: PubChem
Rows were chosen to be rich in hits. Some 0.95% of all compounds tested hit in one or more screens of this group.
Giardia FBPA inh: Giardia lamblia aldolase inhibition; A8B2U2; purified Giardia FBPA; Potency, µM (series often up to 59.6 µM), without a hit: at the top dose activity, negative = inhibition, actives largely listed as inhibitors; 0.71% of 290,000 active; further: nearly all actives have a fitted effect of over 55% in size
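40 nM FBPA preincubated 10 min at RT with compound (up to 57.5 uM final), then substrate plus GAPDH/TPI/NAD/arsenate coupling and diaphorase/resazurin added. Fluorescence read after 20 min at RT, 525/598 nm.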
Tb PYK inh: blocks Trypanosoma brucei pyruvate kinase | Q57TT1 | TbPYK enzyme, Kinase-Glo Plus ATP luminescence, 45 min | Potency, µM (titrated, usually from 76.8 µM), without a hit: top-dose activity, negative = inhibition, most hits filed as inhibitors | 0.12% of 410,000 active; further: nearly all actives have a fitted effect of over 50% in size
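Glycolytic pyruvate kinase of T. brucei was incubated with substrate, test compound and 130 uM ADP for 45 minutes at room temperature. Luminescent Kinase-Glo Plus signal was measured after 10 minutes.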
LmPK inhibitor: blocks Leishmania mexicana pyruvate kinase activity | Q27686 | purified LmPK, Kinase-Glo ATP luminescence, 1 h | Potency, µM (highest dose often 57.5 µM), without a hit: top-dose activity change, negative = inhibition, hits mostly inhibitors | 0.37% of 290,000 active
Target sequence (Q27686 whole entry, looked up): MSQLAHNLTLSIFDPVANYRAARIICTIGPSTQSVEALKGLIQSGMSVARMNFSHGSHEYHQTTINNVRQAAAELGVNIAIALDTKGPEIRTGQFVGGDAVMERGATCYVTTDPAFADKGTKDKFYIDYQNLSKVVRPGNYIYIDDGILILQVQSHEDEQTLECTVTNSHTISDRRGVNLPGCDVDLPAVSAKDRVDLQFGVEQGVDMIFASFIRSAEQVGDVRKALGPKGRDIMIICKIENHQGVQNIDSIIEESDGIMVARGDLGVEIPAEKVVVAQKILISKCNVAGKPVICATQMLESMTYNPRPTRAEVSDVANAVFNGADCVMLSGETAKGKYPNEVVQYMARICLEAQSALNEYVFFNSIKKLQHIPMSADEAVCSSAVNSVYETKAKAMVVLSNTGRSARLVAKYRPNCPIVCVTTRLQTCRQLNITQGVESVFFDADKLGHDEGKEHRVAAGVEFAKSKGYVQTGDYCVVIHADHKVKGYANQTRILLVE
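Purified LmPK (0.1 nM) converted ADP (0.1 mM) to ATP with PEP (0.5 mM) in imidazole buffer pH 7.2 with KCl and MgCl2, 1 h at room temperature. ATP was read by Kinase-Glo luminescence; data normalized to uninhibited and no-enzyme controls.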
RE007 growth inh: less growth of the S. pombe RE007 Vpr strain; AID 651644; S. pombe RE007 Vpr strain, BacTiter-Glo ATP luminescence, 24 h; Potency, µM (highest dose often 92.2 µM), inactives show at the top dose activity change, negative = less growth, usual class: inhibitors; 0.21% of 360,000 active; active means well fitted falling curve with a large enough effect; inconclusive means small, poorly fitted or top-dose-only effect; inactive means no such curve, though single readings can be large or run the other way; further: nearly all actives have a fitted effect of over 50% in size
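Fission yeast RE007 carrying one integrated HIV-1 vpr copy, seeded at OD 0.01 in PMG+AL medium with 23 nL pinned compound. Grown 24 h at 30 degrees; viability read by BacTiter-Glo luminescence after 5 min.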
Active calls of the source: *; ? = inconclusive; . = not tested or not shown; [ ] = another dose, or the depositor's remark. Unless noted, the call rests on the fitted dose curve; in most records, active means well fitted curve in the direction sought with a large enough effect; inconclusive means small, poorly fitted or top-dose-only effect, or another doubt; inactive means no such curve, though single readings can be large; an effect the other way counts as inactive or inconclusive. On the % scale 0 is the no-effect control and ±100 the full control effect; potency means the concentration at half of the fitted maximal effect.

SMILES	Giardia FBPA inh	Tb PYK inh	LmPK inhibitor	RE007 growth inh
COCCN1C(=O)N[C@@H](CCc2ccccc2)C(C(=O)OC)=C1C	3%	.	.	.
Cc1ccsc1/C=N/Nc1nc(=O)[nH]nc1C	?	?	?	13µM*
C[C@]12C=CC(=O)C=C1[C@@H](F)C[C@@H]1[C@@H]2[C@@H](O)C[C@@]2(C)[C@H]1CC[C@]2(O)C(=O)CO	.	-9%	.	.
O=C(CSC1=NS(=O)(=O)c2cc(F)ccc2N1)Nc1ccccc1	.	0%	.	6%
OCC1OC(C#Cc2ccccc2)C=CC1O (stereo unspecified)	-1%[12.9 µM]	.	.	.
CCOC(=O)[C@H](CCc1ccccc1)N[C@@H](C)C(=O)N1C(=O)N(C)C[C@H]1C(=O)O	.	-8%	.	.
O=C1CC(Sc2nnc(-c3ccccc3)o2)C(=O)N1c1ccccc1 (stereo unspecified)	0%	-21%	4%	16µM*
O=C(Nc1ccc2c(c1)OCO2)c1noc2c1CCCC2	-22%	-11%	-21%	5µM*
CN(C)CCCN(C(=O)c1ccc2c(c1)OCCO2)c1nc2ccccc2s1	.	2%	.	.
S=C(SSC(=S)N1CCOCC1)N1CCOCC1	.	3.2µM*	.	1%[18.4 µM]
O=C(O)c1ccccc1C(=O)Nc1n[nH]c(=S)s1	10µM*	?	3%	3%
O=C(O)c1ccc2cccnc2n1	5.6µM*	-6%	-1%	9%
COC[C@@H](O)[C@@H](OC)[C@H](OC)[C@H](Cc1c(OC)cc(OC)cc1OC)OC	1%	.	.	.
CC(C)Oc1ccc(Cn2c(-c3ccco3)n[nH]c2=S)cc1	8%	2.5µM*	14µM*	20%
COc1ccc(-c2n[nH]c(=S)n2/N=C/c2cccn2C)cc1	13%	2.5µM*	-4%	3%
CCn1c(C(c2ccccc2)c2ccccc2)n[nH]c1=S	6%	8.9µM*	-18%	9%
CC(C)(C)OC(=O)N1C2C=CC1C1=COCCN1C2=O (stereo unspecified)	0%	.	.	.
Cc1ccc(NCCC(=O)c2cccs2)cc1Cl	-1%	-10%	6%	-15%
CC(=O)Oc1ccc(OC(C)=O)c(SCCCCCCl)c1	-3%	-7%	11µM*	-23%
Cc1nc(=S)n(-c2ccccc2)[nH]1	-24%	?	-5%	1%
CC(C)(C)c1cc(NCCCn2ccnc2)n2ncc(-c3ccc(Cl)cc3)c2n1	1%	-3%	1%	22µM*
Cc1cc(C)n(CCN(C)Cc2nc(Cc3ccccc3F)no2)n1	-10%	-1%	28µM*	-11%
Cc1[nH][nH]c(=O)c1C(c1ccc(-c2ccccc2C(=O)O)o1)c1c(C)[nH][nH]c1=O	7.9µM*	-12%	3%	-20%
CC(C)=CCC/C(C)=C/CO/N=C1/C[C@@H](O)[C@@H](O)[C@@H]2[C@@H]3C(=O)N(C[C@@H]4CCCO4)C(=O)[C@H]3CC[C@@H]12	0%[12.9 µM]	.	.	.
CC(C)c1cc[n+](-c2nc([O-])sc2C=O)cc1	?	28µM*	-1%	-17%
SMILES	Giardia FBPA inh	Tb PYK inh	LmPK inhibitor	RE007 growth inh
CCCC(=O)NC1=C(Cl)C(=O)c2ccccc2C1=O	.	?	.	7.1µM*
C[CH2][Hg][S]c1ccccc1C(=O)O	13µM*	11µM*	.	-21%
Cc1nc(NC(=O)c2ccc(Br)o2)sc1C	-8%	-7%	16µM*	-29%
CN1CCC(N(Cc2cccs2)c2ccccc2)CC1	.	8%	.	.
COc1cc([N+](=O)[O-])c(OC)cc1SCc1n[nH]c(=S)n1-c1ccc(C)cc1	3%	2.5µM*	?	-3%
C/C(=C(/CCOC(=O)C(C)C)SS/C(CCOC(=O)C(C)C)=C(\C)N(C=O)Cc1cnc(C)nc1N)N(C=O)Cc1cnc(C)nc1N	.	-5%	.	.
CCCCn1c(=O)[nH]c2nc3cc(N)ccc3nc2c1=O	0.14µM*	-4%	0%	0%
CCOC(=O)CCC(=O)OC1C(OC2C(C)C(OC3CC(C)(OC)C(O)C(C)O3)C(C)C(=O)OC(CC)C(C)(O)C(O)C(C)C(=O)C(C)CC2(C)O)OC(C)CC1N(C)C (stereo unspecified)	.	2%	.	.
Cc1ccccc1NC(=O)c1cc2ccccn2n1	0%	11%	13µM*	-20%
C=CC[C@@H]1C=C[C@H](O/N=C(\C)CCN2CCc3nc(-c4ccccc4)c(-c4ccccc4)cc3C2)[C@H](CO)O1	-1%[12.9 µM]	.	.	.
Cc1ccc(S(=O)(=O)O/N=C2\CCCc3ccccc32)cc1	?	13%	0%	5%
Nc1ccc(S(=O)(=O)Nc2cccc3cccnc23)cc1	-24%	.	.	.
COc1ccc(C(=O)Nc2cccc(C)c2)cc1	-19%	.	14µM*	-2%[3.69 µM]
CCN1/C(=C\C=C\C2=[N+](CC)c3ccccc3C2(C)C)C(C)(C)c2ccccc21	21%	?	10µM*	?
Cc1oc(=O)c(NC(=O)c2ccccc2)cc1C(=O)c1ccccc1	-9%	-20%	-12%	20µM*
O=C(Nc1cccc(Cl)c1)c1ccc2nc(Cc3ccccc3)oc2c1	.	3%	.	.
CC(C)C[C@@H](CC(=O)N[C@@H](CCC(=O)O)CC(=O)O)NC(=O)[C@@H]1CNCC[C@H]1NC(=O)C[C@H](CCCN)NC(=O)C[C@H](Cc1ccccc1)NC(=O)[C@@H]1CNCC[C@H]1N	-14%	.	.	.
O=C(c1cccc(Cl)c1)N(Cc1ccco1)Cc1ccccc1Cl	.	-10%	.	.
CCc1cnc2c(c1SC(C(C)=O)C(=O)N(C)C)c(=O)n(C)c(=O)n2C (stereo unspecified)	.	14µM*	.	.
CCN(CC)CCCCn1c(-c2ccccc2)nc2c(N(CCOC)CCOC)nc(C)nc21	0%	.	.	.
Cc1ccc(-n2c(-c3c(-c4ccccc4)noc3C)n[nH]c2=S)cc1	6%	?	11µM*	-6%
C/C(=N\NC(=O)c1ccoc1C)c1ccccc1	-5%	-17%	14µM*	8%
